High-throughput results (PubChem BioAssay)
Beta apoptosis – inhibitors of cytokine-induced beta cell apoptosis, primary screen, luminescence. INS-1E cytokine-induced death, ATP luminescence, 48 h; percent of positive-control rescue, neutral wells zero. AID 435005, 2010. 300,000 tested, 0.8% active. protection from apoptosis, % (concentration not given with the values);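 active = Every replicate reaches about 75%, or at least half do and their mean reaches it too, limit read from the data; inconclusive = At least half of replicates reach the limit but their mean does not; inactive = Under half of replicates reach the limit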;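 note: higher means more ATP so stronger rescue from cytokine killing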
Mdm2-MdmX inh – inhibitors of human Mdm2-MdmX association, primary screen, cell-based, luminescence, split luciferase, SaOS-2, uHTS. SaOS-2 split-luciferase Mdm2/MdmX complementation. 330,000 tested, 3% active. inhibition, % at 8 µM. AID 485346, 2010;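 active = inhibition of at least 50% at 8 µM in the primary screen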
Target sequence (O15151 whole entry, looked up): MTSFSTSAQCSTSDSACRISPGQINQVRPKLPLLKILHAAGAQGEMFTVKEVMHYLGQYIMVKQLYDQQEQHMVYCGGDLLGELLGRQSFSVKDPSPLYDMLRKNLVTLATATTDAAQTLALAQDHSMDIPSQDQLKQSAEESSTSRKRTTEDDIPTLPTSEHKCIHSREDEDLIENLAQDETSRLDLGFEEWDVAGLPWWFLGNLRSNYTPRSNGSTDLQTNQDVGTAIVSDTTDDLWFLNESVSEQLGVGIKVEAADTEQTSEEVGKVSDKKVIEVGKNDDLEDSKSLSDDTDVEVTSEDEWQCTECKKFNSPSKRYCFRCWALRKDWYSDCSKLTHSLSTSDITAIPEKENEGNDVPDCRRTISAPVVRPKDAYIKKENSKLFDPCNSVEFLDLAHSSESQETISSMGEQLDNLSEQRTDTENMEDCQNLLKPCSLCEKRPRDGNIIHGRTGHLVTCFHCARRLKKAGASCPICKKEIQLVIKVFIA
Target sequence (Q00987 whole entry, looked up): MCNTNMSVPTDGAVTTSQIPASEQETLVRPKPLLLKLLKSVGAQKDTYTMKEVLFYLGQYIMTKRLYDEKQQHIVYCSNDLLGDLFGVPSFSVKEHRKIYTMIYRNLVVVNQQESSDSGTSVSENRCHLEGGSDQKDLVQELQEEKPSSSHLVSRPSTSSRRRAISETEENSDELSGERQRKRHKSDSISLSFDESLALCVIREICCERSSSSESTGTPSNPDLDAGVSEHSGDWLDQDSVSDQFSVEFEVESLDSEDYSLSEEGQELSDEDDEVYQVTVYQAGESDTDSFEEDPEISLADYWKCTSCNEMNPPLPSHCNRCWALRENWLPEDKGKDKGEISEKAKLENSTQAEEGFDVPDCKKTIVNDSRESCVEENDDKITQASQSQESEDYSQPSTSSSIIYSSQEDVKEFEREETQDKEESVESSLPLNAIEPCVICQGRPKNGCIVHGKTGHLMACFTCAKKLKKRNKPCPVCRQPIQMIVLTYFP
CSC inhib – cancer stem cell viability inhibitors, primary screen, luminescence; inhibition, % at 7.5 µM; 300,000 tested, 1.1% active; cancer stem cell-like cells viability; AID 2717, 2010; in the data active = inhibition above about 75%; inconclusive = no clear call, values can overlap the other calls; tested in HMLE shEcad cells
aSyn UTR inh – MLPCN primary screen, SNCA 5' untranslated region; alpha-synuclein 5'UTR reporter, inhibitor activity; inhibition, % (tested at 7.5 µM); 300,000 tested, 0.82% active; AID 1813, 2009; in the data active = inhibition above about 60%; inconclusive = no clear call, values can overlap the other calls;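 note: H4 neuroglioblastoma cells stably carrying SNCA 5'UTR luciferase fusion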
A1 inh – caspase 3/7 activation in MEF A1-2A-BIM cells, primary screen, A1 inhibitor project, cell-based, luminescence, HTS; Caspase-Glo 3/7 luminescence, 3 h; percent of clofoctol response, vehicle zero; caspase activation, % (no concentration beside the values); 330,000 tested, 0.066% active; AID 2462, 2010;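 active = over half of replicate activation scores above 10%, or exactly half above 10 with the replicate mean above 10; inconclusive = replicate mean below 10 yet half the replicates above 10; inactive = over half of replicates below 10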
Mdm2-MdmX conf – Mdm2-MdmX complex disruptors, retested hits, confirmation, luminescence, single concentration | 10,000 tested, 55% active | inhibition, % at 8 µM | shares compounds with Mdm2-MdmX inh | Mdm2-MdmX binding, luminescent assay; in the data active = inhibition above about 40%
Full FLuc ctr – full-length luciferase signal inhibition, confirmation, counter-screen for Mdm2/MdmX interaction inhibitor project, cell-based, single concentration, SaOS-2. SaOS-2 full-length luciferase counterscreen, luminescence. 6,200 tested, 77% active. shares compounds with Mdm2-MdmX inh. AID 504607, 2011. inhibition, % at 8 µM;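 active = mean inhibition at 8 µM reaching about 37%, which flags the compound as non-specific, limit read from the data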;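 note: p53-null SaOS-2 cells with luciferase driven by a doxycycline-inducible promoter; compound on cells about two nights before reading with doxycycline added after day one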
Hits are given with their value. In the library only some 4.1% were active in any assay of this set; here they are far more common.

Screening Cc1ccc2c(c1)C1CN(C)CCC1N2C(=O)c1cn(-c2ccccc2)nc1-c1ccccc1 (stereo not given) returned Beta apoptosis inactive, Mdm2-MdmX inh 73, CSC inhib inactive, aSyn UTR inh inactive, A1 inh inactive, Mdm2-MdmX conf inactive and Full FLuc ctr 76.
`COc1cc2c(c(OC)c1OC)-c1ccc(O)c(=O)cc1C(NC(C)=O)CC2` (stereo not given) gave Beta apoptosis inactive, Mdm2-MdmX inh 69, CSC inhib inactive, aSyn UTR inh 90, A1 inh inconclusive, Mdm2-MdmX conf 66 and Full FLuc ctr 110.
`Cc1ccc2c(c1)C1CN(C)CCC1N2C(=O)c1cccnc1Cl` (stereo not given) gave Beta apoptosis inactive, Mdm2-MdmX inh inactive, CSC inhib inactive, aSyn UTR inh inactive and A1 inh inactive.
For O=c1[nH]c2ccccc2n1C1CCN(CCCC(c2ccc(F)cc2)c2ccc(F)cc2)CC1 the results were Beta apoptosis inactive, Mdm2-MdmX inh 66.0, CSC inhib 98.1, aSyn UTR inh inactive, A1 inh inactive and Mdm2-MdmX conf inactive.
`CCOC(=O)C1(c2ccccc2)CCN(CCC(=O)Nc2cccc(Br)c2)CC1` gave Mdm2-MdmX inh 54, Mdm2-MdmX conf inactive and Full FLuc ctr 77.
`CN1CSC(=S)N(C)C1` gave Beta apoptosis inactive, Mdm2-MdmX inh inactive, CSC inhib inactive, aSyn UTR inh inactive and A1 inh inactive.
For COc1cc2c(cc1OC)CN(c1ccc([N+](=O)[O-])c(C(F)(F)F)c1)CC2 the results were Beta apoptosis inactive, Mdm2-MdmX inh 58.6, CSC inhib inactive, aSyn UTR inh inactive, A1 inh inactive and Mdm2-MdmX conf inactive.
For Cc1ccc2c(c1)C1CN(C)CCC1N2C(=O)CCCN1C(=O)c2cccc3cccc(c23)C1=O (stereo not given) the results were Beta apoptosis inactive, Mdm2-MdmX inh 51, CSC inhib inactive, aSyn UTR inh inactive, A1 inh inactive and Mdm2-MdmX conf inactive.
CNC(=O)Nc1ccc(C(=O)N/N=C\C23CC[C@@H](O)CC2(O)CC[C@@H]2[C@@H]3CCC3(C)C(C4=CC(=O)OC4)CCC23O)cc1 (stereo not given in full) was read as Beta apoptosis inactive, Mdm2-MdmX inh inactive, CSC inhib inactive, aSyn UTR inh inactive and A1 inh inactive.
Cc1ccc2c(c1)[C@@H]1CN(C)CC[C@@H]1N2C(=O)Nc1cccc(C(F)(F)F)c1 was read as Beta apoptosis inactive, Mdm2-MdmX inh 52, aSyn UTR inh inactive, A1 inh inactive and Mdm2-MdmX conf inactive.
For COc1ccc(/C=N\N=C(N)N)cc1 the results were Beta apoptosis inactive, Mdm2-MdmX inh inactive, CSC inhib inactive, aSyn UTR inh inactive and A1 inh inactive.
COc1ccc2c(c1OC)CN1CCc3cc4c(cc3[C@H]1C2)OCO4 was read as Beta apoptosis inactive, Mdm2-MdmX inh inactive, CSC inhib inactive and A1 inh inactive.
CCN(CC(=O)Nc1ccc(NC(C)=O)cc1)C(=O)CSC(c1ccccc1)c1ccccc1 was read as Beta apoptosis inactive, Mdm2-MdmX inh inactive, CSC inhib inactive and A1 inh inactive.
For COC(=O)C1=C(C)NC(C)=C(C(=O)OC)C1c1ccccc1[N+](=O)[O-] the results were Mdm2-MdmX inh 97, CSC inhib inactive, aSyn UTR inh inactive, A1 inh inactive, Mdm2-MdmX conf 53 and Full FLuc ctr inactive.
For CCN(CC)c1ccc(CNCCc2ccccc2F)cc1 the results were Beta apoptosis inactive, Mdm2-MdmX inh 54.4, CSC inhib inactive, aSyn UTR inh inactive, A1 inh inactive, Mdm2-MdmX conf 47.8 and Full FLuc ctr 61.3.
For Cc1cc(OCCN2CC2)c2ccccc2n1 the results were Beta apoptosis inactive, Mdm2-MdmX inh inactive, CSC inhib inactive, aSyn UTR inh inactive and A1 inh inactive.
CC(C(=O)O)N(C(=O)c1ccccc1)c1ccc(F)c(Cl)c1 (stereo not given) was read as Beta apoptosis inactive, Mdm2-MdmX inh inactive, CSC inhib inactive, aSyn UTR inh inactive and A1 inh inactive.
Screening C#CCOc1cc(C2C3=C(COC3=O)Nc3cc4c(cc32)OCO4)ccc1OC (stereo not given) returned Beta apoptosis inactive, Mdm2-MdmX inh 59.0, CSC inhib inactive, aSyn UTR inh 77.8, A1 inh inactive, Mdm2-MdmX conf 58.0 and Full FLuc ctr 80.4.
For OC(c1cccc(Cl)c1)(c1cccc(Cl)c1)C1CN2CCC1CC2 (stereo not given) the results were Beta apoptosis inactive, Mdm2-MdmX inh 74, CSC inhib inactive, aSyn UTR inh inactive, A1 inh inactive, Mdm2-MdmX conf 59 and Full FLuc ctr 56.
CCOC(=O)C1(c2ccccc2)CCN(CCC(=O)Nc2ccc(C(=O)OC)cc2)CC1 was read as Beta apoptosis inactive, Mdm2-MdmX inh inactive and A1 inh inactive.
For FC(F)(F)c1ccc(NC2=NCCCS2)cc1 the results were Mdm2-MdmX inh inactive, aSyn UTR inh inactive and A1 inh inactive.
Screening C#CC1(O)CCC2C3CCC4=C/C(=N/OCC(=O)NCC(=O)NC(C(=O)O)C(C)C)CC[C@]4(C)C3CC[C@@]21C (stereo not given in full) returned Beta apoptosis inactive, Mdm2-MdmX inh inactive, CSC inhib inactive, aSyn UTR inh inactive and A1 inh inactive.
O=C1NC(=O)N(Cc2ccccc2)C(=O)/C1=C\C=C\c1ccco1 was read as Beta apoptosis inactive, Mdm2-MdmX inh 66.4, CSC inhib inconclusive, aSyn UTR inh inactive, A1 inh inactive and Mdm2-MdmX conf inactive.
COC(=O)C1C2c3ccccc3C(c3ccccc32)C1C(=O)OC (stereo not given) was read as Beta apoptosis inactive, Mdm2-MdmX inh inactive, CSC inhib inactive, aSyn UTR inh inactive and A1 inh inactive.
NC(N)=N/N=C/c1ccc(N(c2ccccc2)c2ccccc2)cc1 was read as Beta apoptosis 110, Mdm2-MdmX inh 97, CSC inhib 110, aSyn UTR inh 138, A1 inh inactive, Mdm2-MdmX conf 100 and Full FLuc ctr inactive.
`NC1CCc2cc(O)c(O)cc2C1` (stereo not given) gave Beta apoptosis inactive, Mdm2-MdmX inh inactive, CSC inhib inactive and A1 inh inactive.
CN(C)C(=O)O/N=C(\N)COc1ccc(C(C)(C)C)cc1 was read as Beta apoptosis inactive, Mdm2-MdmX inh 97.7, CSC inhib inactive, aSyn UTR inh inactive, A1 inh inactive, Mdm2-MdmX conf 96.0 and Full FLuc ctr 56.9.
